# Test results from PubChem BioAssay AID1159577 (Broad Institute, 2015).
# About 240 (18%) of roughly 1,300 compounds were called active. Inconclusive results (about 8%) are left out. No rule for the calls is given here. Only a sample is shown. Entries with a potency or affinity are not part of this list.
# Experiment: HepG2 cell cytotoxicity, dose response, cytotoxicity control, cherry-picked samples (AID 1159577)
# Conditions: HepG2 cytotoxicity counterscreen, plate reader; series mostly up to 19.5 µM
row,SMILES,outcome
1,C[C@H]1CN([C@@H](C)CO)C(=O)c2c(c3ccccc3n2C)-c2ccccc2CO[C@H]1CN(C)C(=O)c1cc(Cl)cc(Cl)c1,inactive
2,CCS(=O)(=O)N1CCC2(CC1)CN(Cc1cc(F)ccc1F)[C@H](CO)c1c2c2ccc(OC)cc2n1C,inactive
3,CCCNC(=O)Nc1ccc2c(c1)OC[C@@H](C)N(CC1CCCC1)C[C@@H](C)[C@H](OC)CN(C)C2=O,inactive
4,COc1ccc2c3c([nH]c2c1)[C@H](CO)N(Cc1ccccc1OC)CC31CCN(S(=O)(=O)c2ccccc2)CC1,inactive
5,COc1ccc2c3c([nH]c2c1)[C@H](CO)N(C(=O)C1CCOCC1)CC31CCN(Cc2nccs2)CC1,inactive
6,O=C(C[C@H]1C[C@@H]2c3cc(NS(=O)(=O)c4ccc(F)cc4)ccc3O[C@@H]2[C@@H](CO)O1)N1CCc2ccccc2C1,inactive
7,O=C(c1ccccc1F)N1CC(=O)N2[C@H](C1)[C@@H](c1ccc(-c3cccnc3)cc1)[C@@H]2CO,inactive
8,N#C[C@@H]1[C@@H](c2ccccc2C2=CCCC2)[C@H](CO)N1C(=O)C1CC1,inactive
9,O=C(Nc1ccccc1)N1CCCCN2[C@@H](CO)[C@H](c3ccc(C#Cc4cccnc4)cc3)[C@@H]2C1,inactive
10,O=C(Nc1cccc(F)c1)N1CCCCN2[C@@H](CO)[C@H](c3ccc(C#Cc4cccnc4)cc3)[C@@H]2C1,inactive
11,O=C(Nc1ccccc1)N1CCCCN2[C@H](CO)[C@H](c3ccc(C#Cc4ccccc4)cc3)[C@@H]2C1,inactive
12,O=C(Nc1cccc(F)c1)N1CCCCN2[C@H](CO)[C@H](c3ccc(C#Cc4ccccc4)cc3)[C@@H]2C1,inactive
13,COc1ccc(NC(=O)N2CCCCN3[C@H](CO)[C@H](c4ccc(C#CCC(C)C)cc4)[C@@H]3C2)cc1,inactive
14,COc1ccc(NC(=O)N2CCCCN3[C@@H](CO)[C@H](c4ccc(C#Cc5ccccn5)cc4)[C@@H]3C2)cc1,inactive
15,COc1ccc(C#Cc2ccc3c(c2)[C@H]2[C@H](CCN2C(=O)c2ccccn2)[C@@H](CO)N3)cc1,inactive
16,COc1ccc(NC(=O)N2CCC3(CC2)CN(C(=O)C2CCC2)[C@H](CO)c2c3c3ccc(OC)cc3n2C)cc1,inactive
17,C[C@@H]1CN([C@H](C)CO)C(=O)c2c(c3ccccc3n2C)-c2ccccc2CO[C@H]1CN(C)S(=O)(=O)c1ccc(C(F)(F)F)cc1,inactive
18,C[C@@H]1CN([C@@H](C)CO)C(=O)c2c(c3ccccc3n2C)-c2ccccc2CO[C@H]1CN(C)C(=O)Cc1ccccc1,inactive
19,CCC(=O)N1CC2(C1)[C@@H](c1ccc(-c3cccc(OC)c3)cc1)[C@@H](CO)N2C(C)=O,inactive
20,CO[C@H]1CN(C)C(=O)c2cc(NC(=O)C3CC3)ccc2OC[C@H](C)N(Cc2cc(F)ccc2F)C[C@@H]1C,inactive
21,COc1ccc(S(=O)(=O)Nc2ccc3c(c2)CC(=O)N([C@@H](C)CO)C[C@H](C)[C@H](CN(C)S(=O)(=O)c2ccc(C)cc2)O3)cc1,inactive
22,Cc1ccc(S(=O)(=O)N(C)C[C@H]2OCc3ccccc3-c3c(n(C)c4ccccc34)C(=O)N([C@@H](C)CO)C[C@H]2C)cc1,inactive
23,COc1ccc(C#Cc2ccc([C@H]3[C@H]4CN(C(=O)Nc5ccccc5)CCCCN4[C@H]3CO)cc2)cc1,inactive

row,SMILES,outcome
1,COc1ccc(NC(=O)N2CCCCN3[C@H](CO)[C@H](c4ccc(C#Cc5ccccc5)cc4)[C@@H]3C2)cc1,inactive
2,COc1ccc(NC(=O)Nc2ccc3c(c2)[C@H]2C[C@H](CC(=O)N4CCc5ccccc5C4)O[C@H](CO)[C@H]2O3)cc1,inactive
3,COc1ccccc1-c1cccc(-c2nc(C(=O)Nc3nccs3)cc3c2[C@H](CCO)N(C(=O)CC2CC2)C3)c1,inactive
4,CO[C@H]1CN(C)C(=O)c2cc(NS(=O)(=O)c3ccccc3C)ccc2OC[C@H](C)N(C)C[C@H]1C,inactive
5,CC(C)(O)C#Cc1ccc([C@H]2[C@H](CO)N3CCCCN(C(=O)c4ccc(F)cc4)C[C@@H]23)cc1,inactive
6,COc1ccc2c3c(n(C)c2c1)[C@H](CO)N(CC1CC1)CC31CN(C(=O)c2ccc3c(c2)OCO3)C1,inactive
7,CO[C@@H]1CN(C)C(=O)c2ccc(NC(=O)C3CCC3)cc2OC[C@@H](C)N(CC2CCCCC2)C[C@H]1C,inactive
8,CO[C@@H]1CN(C)C(=O)c2cc(NC(=O)c3ccccc3F)ccc2OC[C@H](C)N(C(=O)c2ccccc2F)C[C@@H]1C,inactive
9,C[C@H](CO)N1C[C@H](C)[C@@H](CN(C)C(=O)Nc2cccc3ccccc23)Oc2ccc(NC(=O)Cc3cn(C)c4ccccc34)cc2C1=O,inactive
10,C[C@H](CO)N1C[C@H](C)[C@@H](CN(C)S(=O)(=O)c2ccc(C(F)(F)F)cc2)OCc2ccccc2-c2c(n(C)c3ccccc23)C1=O,inactive
11,N#C[C@@H]1[C@H](c2ccccc2-c2cccc(F)c2)[C@@H](CO)N1C(=O)C1CCCC1,inactive
12,CC(C)(C)[S@@](=O)N1Cc2cc(C(=O)N[C@@H]3CCN(Cc4ccccc4)C3)nc(-c3cccc(-c4cccnc4)c3)c2[C@H]1CCO,inactive
13,COCc1cn([C@@H]2C[C@@H]3O[C@H](CO)CC[C@@H]3O[C@@H]2CCc2ccc(-c3ccc(OC)cc3)cc2)nn1,inactive
14,CCCNC(=O)Nc1ccc2c(c1)C(=O)N(C)C[C@@H](OC)[C@H](C)CN(C(=O)C1CCOCC1)[C@@H](C)CO2,inactive
15,COc1ccc(NC(=O)N(C)C[C@@H]2Oc3cc(-c4ccc(C)cc4)ccc3S(=O)(=O)N([C@H](C)CO)C[C@@H]2C)cc1,inactive
16,C[C@H]1CN([C@@H](C)CO)S(=O)(=O)c2ccc(C#Cc3ccccc3)cc2O[C@@H]1CN(C)S(=O)(=O)c1cn(C)cn1,inactive
17,O=C(Nc1ccccc1)N1CCCCN2[C@H](CO)[C@H](c3ccc(C#Cc4cccnc4)cc3)[C@@H]2C1,inactive
18,COc1cccc(CN2CCCCN3[C@H](CO)[C@@H](c4ccc(C#Cc5cccnc5)cc4)[C@@H]3C2)c1,inactive
19,COc1ccc(NC(=O)N2CCCCN3[C@H](CO)[C@H](c4ccc(C#Cc5ccccn5)cc4)[C@@H]3C2)cc1,inactive
20,C[C@@H]1CN([C@H](C)CO)C(=O)c2c(c3ccccc3n2C)-c2ccccc2CO[C@@H]1CN(C)C(=O)[C@H](C)c1ccccc1,inactive
21,C[C@@H]1CN([C@H](C)CO)C(=O)c2ccccc2-c2ccccc2CO[C@H]1CN(C)C(=O)Nc1cccc(Cl)c1Cl,inactive
22,C[C@H](CO)N1C[C@H](C)[C@H](CN(C)Cc2ccc(Oc3ccccc3)cc2)Oc2c(NC(=O)c3nc4ccccc4s3)cccc2C1=O,inactive
23,C[C@H](CO)N1C[C@H](C)[C@H](CN(C)S(=O)(=O)c2cccs2)Oc2ccc(NC(=O)Cc3cn(C)c4ccccc34)cc2C1=O,inactive

row,SMILES,outcome
1,COc1ccc(C#Cc2ccc3c(c2)O[C@H](CN(C)S(=O)(=O)c2ccccc2F)[C@@H](C)CN([C@H](C)CO)S3(=O)=O)cc1,inactive
2,CC(C)(C)[S@@](=O)N1Cc2cc(C(=O)NCCN3CCCC3)nc(-c3cccc(-c4ccc(C#N)cc4)c3)c2[C@H]1CCO,inactive
3,COCC(=O)Nc1ccc2c(c1)C(=O)N(C)C[C@H](OC)[C@H](C)CN(Cc1cc(F)ccc1F)[C@@H](C)CO2,inactive
4,COc1ccccc1CNC(=O)C[C@H]1C[C@H]2c3cc(NC(=O)Cc4ccncc4)ccc3O[C@H]2[C@H](CO)O1,inactive
5,C[C@H](CO)N1C[C@H](C)[C@H](CN(C)S(=O)(=O)c2ccc(C(F)(F)F)cc2)OCc2ccccc2-c2c(n(C)c3ccccc23)C1=O,inactive
6,C[C@@H]1CN([C@@H](C)CO)C(=O)c2c(c3ccccc3n2C)-c2ccccc2CO[C@H]1CN(C)C(=O)Nc1ccccc1C(F)(F)F,inactive
7,C[C@H]1CN([C@@H](C)CO)C(=O)c2c(c3ccccc3n2C)-c2ccccc2CO[C@@H]1CN(C)C(=O)Cc1ccccc1,inactive
8,C[C@H]1CN([C@@H](C)CO)C(=O)c2c(c3ccccc3n2C)-c2ccccc2CO[C@@H]1CN(C)Cc1ccc(-c2ccccc2)cc1,inactive
9,C[C@H]1CN([C@@H](C)CO)C(=O)c2c(c3ccccc3n2C)-c2ccccc2CO[C@@H]1CN(C)C(=O)Nc1cccc(C(F)(F)F)c1,inactive
10,C[C@H](CO)N1C[C@H](C)[C@@H](CN(C)Cc2ccc(-c3ccccc3)cc2)OCc2ccccc2-c2c(n(C)c3ccccc23)C1=O,inactive
11,COc1ccc(S(=O)(=O)N2CCC3(CC2)CN(Cc2ccncc2)[C@@H](CO)c2[nH]c4cc(OC)ccc4c23)cc1,inactive
12,COc1ccccc1NC(=O)Nc1ccc2c(c1)OC[C@@H](C)N(Cc1ccccc1Cl)C[C@@H](C)[C@H](OC)CN(C)C2=O,inactive
13,CCCN(C)C[C@@H]1Oc2cc(C#Cc3cccnc3)ccc2S(=O)(=O)N([C@@H](C)CO)C[C@H]1C,inactive
14,COc1ccc2c3c([nH]c2c1)[C@H](CO)N(Cc1cc(F)ccc1F)CC31CCN(C(=O)C2CCC2)CC1,inactive
15,C[C@H](CO)N1C[C@H](C)[C@H](CN(C)C(=O)NC2CCCCC2)OCc2ccccc2-c2c(n(C)c3ccccc23)C1=O,inactive
16,CO[C@H]1CN(C)C(=O)c2cc(NC(=O)c3ccccc3F)ccc2OC[C@H](C)N(C(=O)c2ccccc2F)C[C@H]1C,inactive
17,CCC(=O)N1CC2(C1)CN(Cc1cccc(Cl)c1)[C@H](CO)c1c2c2ccc(OC)cc2n1C,inactive
18,N#C[C@@H]1[C@H](c2ccccc2-c2ccccc2F)[C@H](CO)N1C(=O)C1CCOCC1,inactive
19,N#C[C@@H]1[C@@H](c2ccccc2C2=CCCC2)[C@@H](CO)N1C(=O)NC1CCCC1,inactive
20,CN(C)C(=O)c1cccc(-c2cccc(-c3nc(C(=O)NC4CCCCC4)cc4c3[C@@H](CCO)N([S@](=O)C(C)(C)C)C4)c2)c1,inactive
21,COc1cccc(CNC(=O)c2cc3c(c(-c4cccc(-c5ccncc5)c4)n2)[C@H](CCO)N([S@@](=O)C(C)(C)C)C3)c1,inactive
22,CC(C)(C)S(=O)N1Cc2cc(C(=O)NCc3ccc(Oc4ccccc4)cc3)nc(-c3cccc(-c4cccc(F)c4)c3)c2[C@@H]1CCO (some centres undefined),inactive
23,COc1cccc(-c2cccc(-c3nc(C(=O)NCc4ccc(Oc5ccccc5)cc4)cc4c3[C@@H](CCO)N(S(=O)C(C)(C)C)C4)c2)c1 (some centres undefined),inactive
